# Bioassay records from PubChem.
# In the library only some 2% were active in any assay of this set; here they are far more common.
# Beta apoptosis: beta cell apoptosis inhibition. INS-1E cytokine-induced death, ATP luminescence, 48 h; percent of positive-control rescue, neutral wells zero. protection from apoptosis, % (test concentration not listed). 0.8% of 300,000 active;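 active means Every replicate reaches about 75%, or at least half do and their mean reaches it too, limit read from the data; inconclusive means At least half of replicates reach the limit but their mean does not; inactive means Under half of replicates reach the limit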;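 further: 0% = cytokine-treated negative control wells and 100% = positive control rescue; higher means more ATP so stronger rescue from cytokine killing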
# 697 NFkB inh: inhibitors of the PMA/ionomycin-induced NF-kB reporter in 697 B cells; 697 B-cell NF-kB luciferase reporter, 16 h; inhibition, % at 4 µM; 0.33% of 330,000 active; AID 435022; in the data active means inhibition above about 35%
# Jurkat NFkB inh: lowers PMA/ionomycin-induced NF-kB signal in Jurkat cells | PMA/ionomycin-induced NF-kB luciferase reporter, luminescence | inhibition, % at 4 µM | 0.53% of 330,000 active; in the data active means inhibition above about 50%
# Shn3 inh set2: inhibitors of Schnurri-3 3'UTR reporter in osteoblasts; Clone20 osteoblast Shn3 3'UTR firefly luciferase, 24 h; inhibition, % at 12.5 µM; 0.52% of 360,000 active;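 active means mean inhibition of at least 75% with every replicate also reaching 75%; inconclusive means mean inhibition at least 75% but some replicate below; inactive means mean inhibition below 75%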;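 further: 0% = median of neutral control wells and 100% = pilot-screen positive control compound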
# Calb FLC: affects C. albicans growth with fluconazole | growth inhibition, % (concentration not given with the values) | C. albicans CaCi-2 (fluconazole-resistant clinical isolate) + fluconazole, Alamar Blue growth, 48 h | 0.57% of 300,000 active;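 active means growth inhibition above about 58% in most replicates, limit read from the data, passing the limit was not always enough; inconclusive means exactly half the replicates above a set limit; inactive means most replicates below a set limit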;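 further: all wells also contain fluconazole at 8 µg/ml as a sub-toxic cotreatment; 0% = median of DMSO wells and 100% = median of geldanamycin control wells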
# * hit, by the source's call; ? = inconclusive; . = no result shown.
SMILES,Beta apoptosis,697 NFkB inh,Jurkat NFkB inh,Shn3 inh set2,Calb FLC
CC(C)Cn1c(N)c(C(=O)COC(=O)c2cc(C(F)(F)F)nc3c(C(F)(F)F)cccc23)c(=O)n(C)c1=O,-4.6,-2.2,9.5,.,3.3
Nc1ccc(N2CCN(c3cccc(Cl)c3)CC2)cc1,4.6,21.4,22.9,6.7,101.3*
O=C(NN=C(c1ccccc1)c1ccccc1)C(CCl)C1CCCCC1 (configuration not stated),-17.1,4.7,-9.6,-36.8,.
C=CCCC(=O)N1C[C@@H](CO)[C@@H](NC)C[C@H]1c1ccccc1Br,.,.,.,-7.9,.
COC(=O)Cc1ccc(NC(=O)c2ccc(Br)o2)cc1,0.1,2.2,-59.2,-68.8,3.7
O=C(Nc1ccccc1C(=O)O)c1ccc(NC(=O)C2CC2)cc1,-0.2,16.1,13.2,9.5,-8.6
C/C(=N\Nc1nc2ccccc2[nH]1)c1ccccn1,92.0*,-102.9,29.3,80.8,-0.8
CCCC[n+]1c2ccccc2cc2ccccc21,48.2,3.7,1.9,27.9,93.1*
Cc1cc(C)n(-c2nc(SCCN(C)C)c3c4c(sc3n2)CCCC4)n1,30.5,-34.4,3.2,52.9,78.8*
S=C(c1ccc(-c2cccc(Cl)c2)o1)N1CCOCC1,-2.3,-180.3,-95.1,-77.7,-0.6
S=C(NCCSCc1ccc(Cl)c(Cl)c1)Nc1ccccc1,-2.5,-46.2,-5.9,10.9,-12.7
COc1ccc(-n2c(-c3ccc(Br)cc3)c[n+]3c2SC(C)C3)cc1 (configuration not stated),.,26.9,-0.9,52.5,87.7*
O=C(N/N=C/c1cc(Br)ccc1O)C(=O)Nc1ccccc1OC(F)(F)C(F)F,83.5*,.,.,85.4*,26.8
Cc1ccc(C)c(OC(=O)c2cncc(Br)c2)c1,-2.8,-47.6,5.6,9.6,97.8*
CCCC(=O)NC(=S)NNC(=O)c1ccc([N+](=O)[O-])cc1,-0.4,16.4,4.7,11.8,75.7*
C=CCn1cc(/C=N/Nc2nc3ccccc3[nH]2)c2ccccc21,109.0*,-46.3,-32.1,28.9,-38.5
Cc1ccc(N(CC(=O)NCCc2ccccc2)C(=O)CCC(=O)Nc2cc(C)ccn2)cc1,3.8,11.0,-10.6,-3.0,7.5
COc1ccccc1S(=O)(=O)Nc1cc(C)nn1-c1ccc(C)cc1,-3.1,-3.0,-1.6,13.1,23.1
CCc1cc(=S)n2c([nH]c3ccccc32)c1C#N,-3.2,-2.7,5.7,23.1,97.1*
O=C(NNC(=O)C12CC3CC(CC(C3)C1)C2)c1cnccn1,0.6,2.1,-1.0,14.5,104.0*
CCOC(=O)N1CCN(C(=O)CCCn2c(=S)[nH]c3ccsc3c2=O)CC1,1.6,18.3,-10.0,6.2,-1.2
COc1ccccc1/C=C1\CCCC2=C1Nc1nnnn1C2c1ccccc1OC (configuration not stated),-19.8,.,.,91.0*,.
CCOC(=O)COc1ccc2ccccc2c1/C=C/[N+](=O)[O-],106.1*,.,.,94.6*,66.4
C[C@@H]1CCCCCCCCC(=O)OCCN[C@H](C)CCCCCCCCC(=O)OCCN[C@H](C)CCCCCCCCC(=O)OCCN1,4.8,-2.6,10.6,15.7,.
O=C(NCC1CCCO1)C(c1ccc(F)cc1)N(Cc1ccc(F)cc1)C(=O)Cn1nnc(-c2cccs2)n1 (configuration not stated),8.4,17.9,-17.1,7.2,103.7*
SMILES,Beta apoptosis,697 NFkB inh,Jurkat NFkB inh,Shn3 inh set2,Calb FLC
COc1ccc(O)c(/C=N/NC(=O)c2c(C)nnn2-c2nonc2N)c1,30.6,3.3,17.4,68.1,62.6*
Cc1cccn2c(=O)c3cc(C(=O)NC4CCS(=O)(=O)C4)n(Cc4ccccc4)c3nc12 (configuration not stated),4.5,13.8,-9.3,-4.1,15.5
O=C(CCl)N(c1ccccc1)c1c[nH]c2ccccc12,-31.9,1.8,-13.0,94.1*,1.4
CCOC(=O)c1ccc(S(=O)(=O)N2CCN(CC(O)COc3ccc(C#N)cc3)CC2)cc1 (configuration not stated),-1.5,1.6,8.3,11.9,5.4
COC(=O)c1ccc(/C=N/NC(=O)c2ccccc2Cl)cc1,.,-5.0,-10.0,-15.3,-3.5
Cc1cccnc1CN1CCN(C(=O)c2cc(COc3ccc4ncccc4c3)on2)CC1,99.8*,-46.7,25.7,87.9*,-13.2
CCOc1cccc(-c2c(C(=O)N/N=C(\C)c3ccncc3)nnn2-c2nonc2N)c1,.,-13.7,6.7,-2.4,-7.9
CNC(=S)N(Cc1ccc2c(c1)OCO2)C1CC(=O)N(c2ccccc2)C1=O (configuration not stated),22.1,6.8,4.1,-0.8,?
CCC(C)Sc1cc(-c2nc3ccc(C)cn3c2NCc2ccccc2)ccc1OC (configuration not stated),.,.,.,97.0*,20.0
CN(Cc1ccnc2ccccc12)C(=O)C1CCC(=O)N(Cc2ccccc2F)C1 (configuration not stated),-1.0,20.8,12.2,7.1,15.7
N#CC(C#N)=C1C=CC=CN1/C(=C\c1ccco1)C(=O)c1ccccc1,?,.,.,95.8*,.
COC(=O)C[C@@H]1C[C@H]2c3cc(NC(=O)Nc4ccccc4F)ccc3O[C@H]2[C@H](CO)O1,.,.,.,-12.3,.
COc1ccc(-c2csc(C(NC(C)=O)c3cccc(F)c3)n2)cc1 (configuration not stated),.,.,.,5.7,.
O=C(/C(=C/c1ccc(Cl)cc1)c1nc2ccccc2[nH]1)c1ccccc1,104.4*,-86.9,0.3,?,-0.3
COc1cccc2c(SCC(=O)N/N=C/c3ccccc3)cc(C)nc12,-21.1,20.8,1.1,8.7,9.1
Cc1ccc(NC(=O)CSc2nnc(C3CC3)n2C)cc1S(=O)(=O)N1CCCCC1,-9.6,-15.8,12.1,21.5,.
COc1ccc(-c2cc(C(=O)N(C)CC(=O)Nc3ccccc3C(F)(F)F)c3ccccc3n2)cc1OC,.,.,.,15.0,.
CC(C)(C)CC(=O)Nc1nnc(C(F)(F)F)s1,3.3,-115.7,-95.6,7.1,81.5*
CC(C)CCNc1nc(N)c([N+](=O)[O-])c(N2CCCCCC2)n1,26.3,-41.6,44.3,86.8*,-8.5
COc1ccc(C=C2C(=O)c3ccccc3C2=O)cc1O,.,14.8,16.7,8.3,0.1
CC(C)Cn1c(/C=N/Nc2nc3ccccc3[nH]2)nc2ccccc21,.,.,.,76.4,4.4
O=C(CN1C(=O)S/C(=C\c2ccccn2)C1=O)Nc1ccccc1,0.5,13.9,2.9,0.4,109.0*
O=C(Nc1nc(-c2ccccn2)cs1)c1cccc(S(=O)(=O)N2CCOCC2)c1,68.3,-44.7,9.6,87.7*,.
CC(=O)O[C@H]1CC[C@@]2(C)C(=CC[C@H]3[C@@H]4CC[C@H](C(C)=O)[C@@]4(C)CC[C@@H]32)C1,-6.8,0.5,-21.1,86.5*,.
CCOC(=O)N1CCC(NC(=O)CSCc2nc(-c3ccc(OC)cc3)oc2C)CC1,4.4,9.8,9.3,22.9,-3.3
NC(=O)CC(NC(=O)c1cccc(Br)c1)c1ccc(N2CCC(N3CCCC3)CC2)c([N+](=O)[O-])c1 (configuration not stated),-4.2,14.6,-0.3,-10.4,-15.0
O=C(Nc1cc(-c2ccccc2)nn1C1CCCCC1)c1ccc(Cl)cc1,97.3*,-2.5,6.4,72.4,.
O=C1COc2ccc(C(=O)COC(=O)c3ccc([N+](=O)[O-])cc3Cl)cc2N1,.,11.5,5.3,-21.1,.
CCCNC(=O)c1cc(C2CCCCN2S(C)(=O)=O)on1 (configuration not stated),.,.,.,-6.4,.
